Molecules are shown by their SMILES. Screen size: about 310,000 compounds; about 14,000 (4.5%) showed an effect of 50% or more. The effect is printed as a negative number. For the sample, strong results were picked, then their nearest neighbours and some compounds at random.
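Note: peak tail current of the secondary pulse compared with the same well before compound.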

The target in the experiment is human ether-à-go-go-related gene (hERG) potassium channel (human, UniProt Q12809). The experiment is described as follows: primary screen, population patch clamp on CHO cells stably expressing hERG; higher = less effect of the substance.
Sequence of human ether-à-go-go-related gene (hERG) potassium channel (Q12809 whole entry, looked up): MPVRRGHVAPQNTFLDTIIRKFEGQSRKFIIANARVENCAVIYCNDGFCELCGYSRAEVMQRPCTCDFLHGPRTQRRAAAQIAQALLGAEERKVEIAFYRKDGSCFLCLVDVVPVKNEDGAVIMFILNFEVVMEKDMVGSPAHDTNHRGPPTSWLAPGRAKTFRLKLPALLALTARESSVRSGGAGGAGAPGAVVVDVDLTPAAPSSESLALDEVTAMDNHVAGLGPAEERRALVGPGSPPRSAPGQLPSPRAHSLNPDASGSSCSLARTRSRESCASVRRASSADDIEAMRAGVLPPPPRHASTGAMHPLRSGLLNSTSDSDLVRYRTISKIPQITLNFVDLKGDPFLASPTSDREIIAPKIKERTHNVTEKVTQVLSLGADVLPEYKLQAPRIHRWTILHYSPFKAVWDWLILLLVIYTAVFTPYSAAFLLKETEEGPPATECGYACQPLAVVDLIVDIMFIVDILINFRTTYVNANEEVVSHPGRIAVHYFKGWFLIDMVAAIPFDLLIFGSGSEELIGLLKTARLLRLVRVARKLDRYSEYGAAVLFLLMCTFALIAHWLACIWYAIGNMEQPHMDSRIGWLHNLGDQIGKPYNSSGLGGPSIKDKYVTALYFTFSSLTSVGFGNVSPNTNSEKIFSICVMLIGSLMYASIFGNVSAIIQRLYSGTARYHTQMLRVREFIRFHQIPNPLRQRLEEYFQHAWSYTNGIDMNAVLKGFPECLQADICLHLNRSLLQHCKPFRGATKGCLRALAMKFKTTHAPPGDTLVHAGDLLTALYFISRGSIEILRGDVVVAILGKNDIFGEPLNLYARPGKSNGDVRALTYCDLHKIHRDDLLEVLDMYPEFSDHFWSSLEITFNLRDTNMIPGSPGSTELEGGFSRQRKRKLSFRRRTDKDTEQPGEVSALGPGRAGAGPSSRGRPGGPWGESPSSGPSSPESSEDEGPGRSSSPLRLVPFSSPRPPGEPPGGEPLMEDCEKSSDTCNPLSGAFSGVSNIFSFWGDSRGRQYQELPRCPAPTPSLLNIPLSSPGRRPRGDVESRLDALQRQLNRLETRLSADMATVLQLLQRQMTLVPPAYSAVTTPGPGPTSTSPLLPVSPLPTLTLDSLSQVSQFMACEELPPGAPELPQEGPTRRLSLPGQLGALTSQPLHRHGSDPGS
Regarding `COc1ccccc1OCCCCN1CCN(c2ccccc2OC)CC1.O=C(O)C(=O)O`, the “hERG current change (%, negative = inhibition) at 10uM” value was -43.1%. The value for `Nc1ccc(-c2cnc[nH]2)cc1[N+](=O)[O-]` was -0.302%; that for `O=C1CN(c2nnnn2-c2ccccc2)CCN1` was -6.89%; that for `O=S(=O)(c1ccc(F)cc1)N1CCC(O)(c2ccc3c(c2)OCO3)CC1` was -42%. `Cc1ccc2c(c1)N(CCCC(=O)Nc1cccc(C(F)(F)F)c1)C(=O)CO2`: the “hERG current change (%, negative = inhibition) at 10uM” value is given as 12.9%. Turning to `C#CCOCCOCCOCCNc1nc(N2CCOCC2)nc(N2CCN(C(=O)CCCCCCCCCCNC(=O)[C@H](CO)n3cc(CCCSC)nn3)CC2)n1`, the “hERG current change (%, negative = inhibition) at 10uM” value worked out at -0.214%. Regarding `Cc1ccc(-c2nnc(Nc3ccccc3)c3ccccc23)cc1S(=O)(=O)NCC1CCCO1` (stereo not shown), the “hERG current change (%, negative = inhibition) at 10uM” value is reported as -40.5%. Take `COc1ccc(NC(=O)Cn2c(=O)c(C)nc3ccccc32)cc1Cl`: the “hERG current change (%, negative = inhibition) at 10uM” value is reported as -2.07%. Regarding `CC(C)c1ccc(/C=C(\c2nc3ccccc3[nH]2)S(=O)(=O)c2ccccc2)cc1`, the “hERG current change (%, negative = inhibition) at 10uM” value is given as 8.64%. On to `COc1ccc(Br)cc1C(=O)Nc1ccccc1-c1ccccc1`, for which the “hERG current change (%, negative = inhibition) at 10uM” value was determined as -2.5%.

As to `O=C(CN1CC=C(c2ccccc2)CC1)Nc1cc(Cl)ccc1Cl`, the “hERG current change (%, negative = inhibition) at 10uM” value is given as -12.8%. In the case of `S=C(NCCc1cnc[nH]1)NC1CCCC1`, the “hERG current change (%, negative = inhibition) at 10uM” value is on record as 23.2%. For the compound `CCOC(=O)c1sc(NC(=O)c2ccc(Cl)s2)cc1C`, the “hERG current change (%, negative = inhibition) at 10uM” value was 3.03%. Regarding `CC1(C)C(=O)N(c2ccccc2Cl)C(=O)c2ccccc21`, the “hERG current change (%, negative = inhibition) at 10uM” value is recorded as -18.2%. Regarding `Fc1ccccc1-c1nc(NCc2ccco2)c2ccccc2n1`, the “hERG current change (%, negative = inhibition) at 10uM” value is given as -2.1%. Turning to `COc1ccccc1C(=O)N(Cc1ccccc1)c1ccc(C)cc1`, the “hERG current change (%, negative = inhibition) at 10uM” value is recorded as -2.96%.

As to `Nc1cc(N)nc(SCC(=O)c2ccc3c(c2)NC(=O)CO3)n1`, the “hERG current change (%, negative = inhibition) at 10uM” value was 8.41%. As for `O=C(O)C(Cc1c[nH]c2ccccc12)N1C(=O)c2ccccc2C1=O` (stereo not shown), the “hERG current change (%, negative = inhibition) at 10uM” value amounted to -2.61%. The value for `Cc1ccc(-n2nnnc2SCC(=O)NNC(=O)c2ccco2)c(C)c1` was -4.35%; that for `C/C(=N\NC(=O)c1nnn(-c2nonc2N)c1CSc1ccc(C)cc1)c1ccco1` was -9.04%; that for `Cc1ccc(Nc2nc(N)nc(CN3CCN(c4ccccc4F)CC3)n2)cc1` was -67.4%. Regarding `CCN(CC(=O)Nc1cc(Cl)ccc1C)C(=O)CCOc1ccc(C)cc1`, the “hERG current change (%, negative = inhibition) at 10uM” value is on record as -8.25%. On to `CCOC(=O)Cn1c(=O)n(CC(=O)OCC)c2ccccc21`, for which the “hERG current change (%, negative = inhibition) at 10uM” value is on record as 12.3%. For `COc1ccc(S(=O)(=O)NCCc2cc3ccc(C)c(C)c3[nH]c2=O)cc1`, the “hERG current change (%, negative = inhibition) at 10uM” value stood at 17.2%. Turning to `Cc1ccc(NC(=O)N2CCCC2C(=O)Nc2ccc(-n3cnnn3)c(C)c2)cc1` (stereo not shown), the “hERG current change (%, negative = inhibition) at 10uM” value is -18.7%. The value for `CCOC(=O)c1ccccc1NC1c2ccccc2C(=O)N1C1CCN(C(=O)OCC)CC1` (stereo not shown) was -56.4%. The value for `CCN(CC)CC(=O)N1c2ccccc2Sc2ccc(Cl)cc21.Cl` was -10.3%; that for `CC(=O)N/C(=N/c1nc(C)cc(C)n1)Nc1ccc(C)cc1C` was -10.6%; that for `Cc1ccc(-n2ncc(C(=O)Nc3ccc(Cl)cc3)c2C2CCNCC2)cc1C.Cl` was -71.7%. Turning to `O=C(CN(Cc1ccc(F)cc1)C(=O)c1csnn1)NCc1ccc2c(c1)OCO2`, the “hERG current change (%, negative = inhibition) at 10uM” value is -64.5%. For `CCC(=O)Nc1ccc2c(c1)nc(CN1CCN(C(C)=O)CC1)n2C`, the “hERG current change (%, negative = inhibition) at 10uM” value is -0.94%.

Take `COc1cccc(NC(=O)CC(c2ccc(OC(C)C)cc2)c2ccccc2OC)c1` (stereo not shown): the “hERG current change (%, negative = inhibition) at 10uM” value worked out at 1.26%. The value for `O=S(=O)(c1cccc(C(F)(F)F)c1)N1CCC(CO)(CCCc2ccccc2)CC1` was -6.59%; that for `NC(=O)[C@H]1CC2(CC(c3cccc(NC(=O)[C@H]4CCC(=O)N4)c3)=NO2)CN1C(=O)c1ccccc1C(=O)c1ccccc1` (stereo partly shown) was 14.7%; that for `O=C(NC12CC3CC(CC(C3)C1)C2)c1cccc(OC(F)F)c1` was -55.2%. Regarding `Cc1ccc(SCCOCCN2CCc3ccccc3C2)cc1`, the “hERG current change (%, negative = inhibition) at 10uM” value is -60.5%.

Turning to `COCCNc1nc(-c2ccccc2)nc2ccccc12.Cl`, the “hERG current change (%, negative = inhibition) at 10uM” value was -32.5%. The value for `O=C(CSc1ccc(-c2ccco2)nn1)NCc1ccccc1Cl` was -49.1%; that for `NCCN=C1NS(=O)(=O)c2ccccc21` was 0.316%; that for `COc1ccc(C2=NOC(Cn3nc(C(=O)NCc4cccs4)cc3-c3ccccc3)C2)cc1` (stereo not shown) was -51.3%. As to `O=C(NCCN1CCc2ccccc2C1)C1CCN(S(=O)(=O)N2CCCCC2)CC1`, the “hERG current change (%, negative = inhibition) at 10uM” value is given as -53.8%. Regarding `COc1cccc(NC(=O)CSc2nc3ccccc3n2C)c1`, the “hERG current change (%, negative = inhibition) at 10uM” value stood at -16.5%. The value for `O=C1C=C(c2ccccc2)C[C@@H](c2ccc3c(c2)OCO3)C1` was -4.15%; that for `CCN(CC)c1ccc2cc(C(=O)NCc3ccc(F)cc3)c(=N)oc2c1` was -23.4%. The value for `COc1ccc(-n2c(C)cc(C(=O)CN3CCCCC3)c2C)cc1` was 1.6%.

On to `Cc1ccc(NC(=O)OCc2cncs2)cc1`, for which the “hERG current change (%, negative = inhibition) at 10uM” value is on record as 2.29%. As for `COc1ccc(NC(=O)CSc2ccc3nnc(-c4cccnc4)n3n2)c(OC)c1`, the “hERG current change (%, negative = inhibition) at 10uM” value came to -32.4%. Consider `Cc1cc(C(=O)NNC(=O)CCCOc2ccccc2)c(C)o1`, for which the “hERG current change (%, negative = inhibition) at 10uM” value turned out to be 0.675%. The value for `CC1=C(C(=O)OC(C)C)C(c2cccs2)N2C(=O)CCSC2=N1` (stereo not shown) was -11.5%.

On to `COc1ccc(C(=O)Nc2ccccc2N2CCN(C(=O)c3ccccc3)CC2)cc1Br`, for which the “hERG current change (%, negative = inhibition) at 10uM” value is given as -8.68%. In the case of `CC1CCN(CCNC(=O)C2CCCN(c3ncnc4c3nc3n4CCCCC3)C2)CC1` (stereo not shown), the “hERG current change (%, negative = inhibition) at 10uM” value is on record as 12.5%. The value for `CC(C)O.CCc1nnc(NS(=O)(=O)c2ccc(NC(=O)C(c3ccccc3)c3ccccc3)cc2)s1` was 2.36%; that for `CN(C)C/C=C(\c1ccc(Br)cc1)c1cccnc1.Cl.O` was -63.7%. For the compound `CCn1c(N2CCN(C(=S)NC)CC2)nc2ccccc21`, the “hERG current change (%, negative = inhibition) at 10uM” value is reported as -30.2%.

As to `O=C(NCc1cccc(Br)c1)c1cc(-c2ccccc2)nn1CC1CC(c2cccc([N+](=O)[O-])c2)=NO1` (stereo not shown), the “hERG current change (%, negative = inhibition) at 10uM” value is on record as -0.929%.

On to `Cn1c(SCc2nc3ccccc3[nH]2)nnc1-c1cnccn1`, for which the “hERG current change (%, negative = inhibition) at 10uM” value is given as 10.2%. The value for `COc1ccc(S(=O)(=O)N2CCOCC2)cc1NC(=O)CC1CCCC1` was -6.2%; that for `COc1ccccc1CN(C)C(=O)C(c1ccccc1)c1ccccc1` was -2.32%. The value for `Cc1ccc2c(c1)C(O)(CC(=O)c1ccc(C)s1)C(=O)N2` (stereo not shown) was 21.4%. For `COc1ccc2nc(C)cc(NCc3ccc(F)cc3)c2c1`, the “hERG current change (%, negative = inhibition) at 10uM” value was -61.6%. The value for `CCOC(=O)c1[nH]c2ccc(OC)cc2c1NC(=O)CCN1CCc2ccccc2C1` was -59.5%.

(Values after article PMC4336329 (PLoS ONE, 2015).)
